# High-throughput results deposited in PubChem by several laboratories.
# MEKK3 PB1 HTS – raises or lowers MEK5 binding to the human MEKK3 PB1 domain | Q99759 | bead-based flow cytometry, Alexa488-MEK5 binding to MEKK3; actives lie on both sides; 0 = blocked by unlabeled MEK5, 100 = vehicle | binding response (% of control), % at 10 µM | actives 1.4% (n = 290,000);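 active = binding response more than 3 SD above or below the average of its plate-row segment, actives on both sides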;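 note: Alexa488 bead fluorescence after subtracting the streptavidin-only scavenger bead signal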
# ATG4B inhibitor – ATG4B (human) cysteine protease inhibition | Q9Y4P1 | ATG4B cleavage of LC3-PLA2, NBD-HPC fluorescence, 1 h | inhibition, % at 8.33 µM | actives 0.51% (n = 340,000); in the data active = inhibition above about 40%
# Target sequence (Q9Y4P1 whole entry, looked up): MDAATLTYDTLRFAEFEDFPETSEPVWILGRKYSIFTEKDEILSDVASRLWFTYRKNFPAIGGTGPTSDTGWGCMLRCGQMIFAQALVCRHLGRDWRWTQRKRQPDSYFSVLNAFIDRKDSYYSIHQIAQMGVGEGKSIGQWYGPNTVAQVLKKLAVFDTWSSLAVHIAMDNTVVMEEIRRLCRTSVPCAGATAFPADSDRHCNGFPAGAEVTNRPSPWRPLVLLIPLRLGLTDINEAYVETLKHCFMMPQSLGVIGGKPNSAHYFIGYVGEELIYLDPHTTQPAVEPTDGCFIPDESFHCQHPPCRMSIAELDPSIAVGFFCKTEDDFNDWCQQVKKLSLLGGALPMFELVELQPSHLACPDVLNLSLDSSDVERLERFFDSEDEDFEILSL
# MEKK2wt PB1 HTS – raises or lowers MEK5 binding to wildtype human MEKK2 PB1 domain; Q9Y2U5; bead flow cytometry, Alexa488-MEK5 binding to MEKK2 WT; actives lie on both sides; binding response (% of control), % at 10 µM; actives 1.1% (n = 290,000); in the data active = binding response below about 67% or above about 130%
# UBC13 polyUb – blocks human UBC13 polyubiquitin chain formation. inhibition, % at 20 µM. TR-FRET. actives 0.47% (n = 330,000). AID 485273; in the data active = inhibition above about 45%, passing the limit was not always enough
# Target sequence (P61088 whole entry, looked up): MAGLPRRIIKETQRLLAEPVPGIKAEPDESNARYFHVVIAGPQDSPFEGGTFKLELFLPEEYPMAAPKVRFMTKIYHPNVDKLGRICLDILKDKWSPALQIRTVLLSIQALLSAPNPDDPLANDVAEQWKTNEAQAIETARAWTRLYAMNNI
# PREPL inhibitor – inhibits the human prolyl oligopeptidase-like enzyme. actives 0.68% (n = 320,000). inhibition, % at 5.96 µM. recombinant PREPL, fluorescence polarization activity-based probe;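 note: 0% = enzyme with DMSO and 100% = wells lacking enzyme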
# MEKK2mut PB1 HTS – signal of MEK5 binding to mutant human MEKK2 PB1 domain. bead flow cytometry, Alexa488-MEK5 binding to MEKK2 mutant. percent response, % at 10 µM. actives 0.35% (n = 290,000). AID 1530; in the data active = percent response above about 24%, passing the limit was not always enough
# PREPL inh cf – human PREPL inhibition, confirmation. AID 2803. recombinant PREPL, fluorescence polarization activity probe. actives 67% (n = 2,000). shares compounds with PREPL inhibitor. inhibition, % at 5.96 µM;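 note: 0% = protein with DMSO and 100% = wells lacking protein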
# Casp3 counter – caspase-3 inhibition (UBC13 counter-screen); shares compounds with UBC13 polyUb; Recombinant caspase-3, Caspase-Glo 3/7 luminescence, 60 min; inhibition, % at 20 µM; actives 4% (n = 1,400);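 active = mean inhibition across replicates above about 26%, limit read from the data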;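 note: plate controls were DMSO with caspase-3 for no effect and DMSO wells lacking enzyme for full effect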
# UBC13 conf – confirmation of human UBC13 polyubiquitin inhibitors; shares compounds with UBC13 polyUb; UBC13 polyubiquitination, TR-FRET, biochemical; inhibition, % at 10 µM; actives 68% (n = 1,400); AID 488859; in the data active = inhibition above about 45%
# Starred values were filed as active, the others as inactive; . = no result shown; ! = not confirmed by another sample. Compounds with a hit are over-represented: about 3.1% of the library has one in this group of screens. Cut-off read from the data, not from the text of the source, unless noted: active = inhibition above about 43%; inactive = the rest.
SMILES,MEKK3 PB1 HTS,ATG4B inhibitor,MEKK2wt PB1 HTS,UBC13 polyUb,PREPL inhibitor,MEKK2mut PB1 HTS,Casp3 counter,UBC13 conf,others
CCOc1cc(-c2nc3c(C)cccn3c2NCC2CCCO2)ccc1O (stereo unspecified),101.0,-1.0,102.0,17.3,-13.9,-3.0,.,.,
CC#CP(=O)(OC)C(O)(CF)c1ccccc1 (stereo unspecified),82.0,12.7,86.0,-16.3,5.2,-3.0,.,.,
CCN(CC)C(=O)c1ccc2c(c1)C1C(Cl)C(Sc3ccccc3[N+](=O)[O-])CC1C(C(=O)O)N2 (stereo unspecified),94.0,13.3,85.0,-26.2,38.6,-8.0,.,.,
Cc1cccc(N2CCc3c2nc2ccccc2c3N)c1,106.0,-5.9,111.0,61.5*!,29.4,8.0,0.4,46.9*,
CSc1cccc(NP2(=O)OCC(C)([N+](=O)[O-])CO2)c1 (stereo unspecified),.,2.0,.,.,.,.,.,.,
O=C(CN1CC=C(c2ccccc2)CC1)NC(=O)NC1CCCCC1,103.0,-4.0,103.0,2.4,16.0,8.0,.,.,
CC(=O)N1N=C(c2c(O)n(C)c(=O)n(C)c2=O)CC1c1ccccc1 (stereo unspecified),99.0,0.9,100.0,51.4*,0.1,5.0,2.4,21.5,
C=CCn1c(O)c(C=NCCN(C)C)c(=O)[nH]c1=O,.,-7.4,.,2.5,8.3,.,.,.,
Ic1ccccc1CN[C@@H]1C2CCN(CC2)[C@@H]1C(c1ccccc1)c1ccccc1,.,-1.3,.,49.3*,42.5,.,-2.9,28.3,
O=c1c2ccccc2[nH]c(=S)n1-c1cccnc1,99.0,-1.1,99.0,22.6,-4.4,-5.0,.,.,
CCCCCCCCCCCCCCCC[N+](C)(C)C,.,26.4,.,89.9*,26.0,.,7.5,84.4*,
CN1[C@@H]2CC[C@H]1CC(OC1c3ccccc3CCc3ccccc31)C2 (stereo partly specified),.,1.4,.,57.8*,22.1,.,-2.2,36.7,
Cc1ccc2c(c1)C1CN(C)CCC1N2C(=O)/C(C#N)=C/c1ccc2c(c1)OCO2 (stereo unspecified),102.0,-4.6,113.0,45.8*,1.2,5.0,1.1,56.5*,
CC1CN1P(=S)(c1ccccc1)N1CC1C (stereo unspecified),.,-2.4,.,.,.,.,.,.,
Cc1cc(/C=C2\C(=O)NC(=S)N(C)C2=O)c(C)n1C1CCCCC1,105.0,7.0,88.0,-9.0,1.5,7.0,.,.,
C=CCn1c(O)c(C(CC)=NCCN2CCN(C(=S)NC)CC2)c(=O)[nH]c1=O,110.0,4.1,105.0,3.9,-10.8,24.0,.,.,
CN1CC[C@@H](c2ccc(F)cc2)[C@H](COc2ccc3c(c2)OCO3)C1,100.0,.,121.0,.,.,4.0,.,.,
CC(=O)Nc1nc(CCl)cs1,101.0,-3.1,98.0,2.9,.,-8.0,.,.,
O=C1NC(=O)C(=Cc2csc3ccccc23)C(=O)N1,96.0,-0.2,96.0,-1.8,-2.2,2.0,.,.,
COC(=O)C1=C(c2ccc(F)cc2OCc2ccccc2)C[C@@H]2CC[C@H]1N2C(=O)NC1CCN(Cc2ccccc2)CC1,.,-1.6,.,51.3*,27.2,.,-2.6,37.7,
COc1ccc(O)c2c(=O)c3c(OC)cc4c(c3oc12)C1C=COC1O4 (stereo unspecified),91.0,-5.0,99.0,.,13.3,2.0,-4.0,.,
Clc1ccc(CCC(Cn2ccnc2)Sc2c(Cl)cccc2Cl)cc1 (stereo unspecified),.,14.9,.,48.4*,1.7,.,-4.7,34.3,
COC(=O)C1=C(c2cccc(OCc3ccccc3)c2)C[C@@H]2CC[C@H]1N2C(=O)NC1CCN(Cc2ccccc2)CC1,.,-5.7,.,35.9,51.3*,.,.,.,PREPL inh cf=44.5*
CCCCn1c(C)c(C(=O)OCC)c2c(CN3CCCC3)c(O)ccc21,103.0,2.0,108.0,15.7,54.6*,6.0,.,.,PREPL inh cf=33.9
O=C(c1ccccc1)C(Cc1ccccc1)N1CCOCC1 (stereo unspecified),.,0.8,.,.,.,.,.,.,
SMILES,MEKK3 PB1 HTS,ATG4B inhibitor,MEKK2wt PB1 HTS,UBC13 polyUb,PREPL inhibitor,MEKK2mut PB1 HTS,Casp3 counter,UBC13 conf,others
O=C(C(=O)N1CCOCC1)c1cn(Cc2ccccc2)c2ccccc12,96.0,0.7,86.0,45.3*,42.8,-12.0,0.4,37.4,
Cc1ccc2c(c1)C1C[N+](C)(CC(=O)c3ccc(Cl)cc3Cl)CCC1N2C(=O)c1ccc(F)cc1 (stereo unspecified),.,-5.8,.,46.6*,20.4,.,4.8,48.7*,
NCCc1ccc(OCc2ccccc2)c(OCc2ccccc2)c1,.,-1.8,.,60.1*,8.8,.,0.3,59.4*,
C=CCn1c(O)c(C(CC)=NCCc2c[nH]c3ccccc23)c(=O)[nH]c1=O,97.0,-10.6,95.0,11.1,48.8*,-1.0,.,.,PREPL inh cf=52.4*
Cc1[nH]c2ccccc2c1CCCNC1CCCCC1,87.0,-5.0,103.0,12.9,45.3*,0.0,.,.,PREPL inh cf=34.3
CC(C)CCNC(=O)c1c(N)n(CC2CCCO2)c2nc3ccccc3nc12 (stereo unspecified),101.0,9.1,97.0,7.3,9.4,-5.0,.,.,
COC(=O)[C@H]1C[C@@H]1[C@H](NP(=O)(c1ccccc1)c1ccccc1)c1ccccc1,105.0,6.2,99.0,-4.7,46.6*,3.0,.,.,PREPL inh cf=46.5*
CN1CCN(c2ccc(N)c(N3CCN(C)CC3)c2)CC1,105.0,5.1,116.0,49.3*,4.0,6.0,1.2,78.0*,
NC1C2CN3CCN(C2)CC1(c1ccccc1)C3 (stereo unspecified),97.0,-1.9,98.0,6.0,22.9,-2.0,.,.,
CN1CCc2cc3c(c4c2C1Cc1ccccc1-4)OCO3 (stereo unspecified),94.0,-5.5,106.0,-117.6,46.1*,10.0,.,.,PREPL inh cf=40.0
Clc1ccc(C(Cn2ccnc2)OCc2csc3c(Cl)cccc23)c(Cl)c1 (stereo unspecified),.,13.0,.,44.1,30.0,.,.,.,
CNCCc1c[nH]c2ccccc12,111.0,-2.7,106.0,8.0,-3.3,3.0,.,.,
CC(=O)c1ccc(OC(=O)N(C)c2ccccc2)cc1,105.0,-12.5,99.0,7.9,4.9,0.0,.,.,
